The record followed here is PubChem BioAssay (Tox21).

Values without a mark were called inactive. Results filed as inconclusive are left out. The source made the active and inactive calls. Unless noted, the call rests on the fitted dose curve; in most records, active means well fitted curve in the direction sought with a large enough effect in the repeat runs; inconclusive means weak or mixed curves; inactive means no such curve, though single readings can be large; an effect the other way counts as inactive or inconclusive.

The target in test [1] is Progesterone receptor (Homo sapiens) (UniProt P06401). The test is described as follows: qHTS assay to identify small molecule agonists of the progesterone receptor (PR) signaling pathway (AID 1346784; calls by dose curve; further: nearly all actives have a fitted effect of over 30% in size). In outline:
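HEK 293T PR-UAS-bla reporter cells, 2% charcoal-stripped FBS; 6 hr settle at 37C/5% CO2, compound (DMSO) 16 hr, LiveBLAzer B/G FRET substrate 2 hr RT, fluorescence intensity read.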
For orientation: Quantitative high-throughput screening tests each substance at several concentrations.

Test [2] has the same target. The test is described as follows: qHTS assay to identify small molecule antagonists of the progesterone receptor (PR) signaling pathway (AID 1346795; active means well fitted inhibition curve with a large enough effect in the signal ratio in the repeat runs, not every such curve was filed as active; the % refers to the signal ratio). In outline:
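Beta-lactamase reporter, HEK293T PR-UAS-bla line; 2% charcoal-stripped FBS; 6 hr pre-incubation, 37C/5% CO2. Compound + R5020 1 nM final, 16 hr. LiveBLAzer B/G FRET substrate, 2 hr RT; fluorescence intensity read.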

The nature of test [3]: qHTS assay to identify small molecule antagonists of the progesterone receptor (PR) signaling pathway - cell viability counter screen (AID 1346798). Further: series mostly up to about 92 µM; nearly all actives have a fitted effect of over 50% in size. In outline: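 Luminescence readout (CellTiter-Glo, 30 min, RT) of viability in PR-UAS-bla HEK293T cells exposed to compound and R5020 agonist for 16 hr at 37C, 5% CO2; run in the same wells as the beta-lactamase reporter read.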

Test [4] can be described thus: qHTS assay to identify small molecule agonists of the progesterone receptor (PR) signaling pathway - cell viability counter screen (AID 1346799; calls by dose curve; further: nearly all actives have a fitted effect of over 45% in size). In outline: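 HEK293T PR-UAS-bla, 3,000 cells/well, 2% charcoal-stripped FBS; 6 h settle, compound 16 h at 37C/5% CO2; LiveBLAzer 2 h RT, then CellTiter-Glo 30 min RT, luminescence read.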
Test [5] is described as follows: qHTS assay to identify small molecule antagonists of the TGF-beta/Smad signaling pathway - cell viability counter screen (AID 1346824). Further: nearly all actives have a fitted effect of over 50% in size. In outline: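 SBE-bla HEK 293T cells were plated overnight at 37 C, then given compounds in DMSO plus TGF-beta1 (added as 0.25 ng/mL solution) for 5 hr. After the bla read, CellTiter-Glo was added to the same wells and luminescence read after 30 min at room temperature.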

A short description of test [6]: qHTS assay to identify small molecule agonists of the TGF-beta/Smad signaling pathway - cell viability counter screen (AID 1346829). Further: top concentration of the series differs between compounds; nearly all actives have a fitted effect of over 45% in size. Put shortly: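 CellTiter-Glo luminescence readout; SBE-bla HEK 293T cells, overnight plating, compound 5 hr at 37 C/5% CO2, then bla substrate 2 hr RT, then CellTiter-Glo 30 min RT.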
The nature of test [7]: qHTS assay to identify small molecule agonists of the TGF-beta/Smad signaling pathway (AID 1346859; active means well fitted activation curve with a large enough effect in the signal ratio in the repeat runs, not every such curve was filed as active; the % refers to the signal ratio; further: series mostly up to about 77 µM). Put shortly:
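Read-out: fluorescence at 460 and 530 nm (405 nm excitation) after a 2 hr room-temperature incubation with beta-lactamase FRET substrate. SBE-bla HEK 293T cells had been treated with test compounds for 5 hr at 37 C.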

Test [8] can be described thus: Human pregnane X receptor (PXR) small molecule agonists, qHTS cell viability counter screen (AID 1346977). Further: nearly all actives have a fitted effect of over 50% in size. In outline:
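Fluorescence read-out (CellTiter-Fluor) of viability in PXR-Luc HepG2 cells, multiplexed with the luciferase agonist read. Compounds in DMSO added after 5hr plating; 24hr total exposure at 37C, 5% CO2.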

Test [9] is described as follows: Caspase-3/7 induction in HepG2 cells by small molecules, qHTS assay (AID 1346978). Further: nearly all actives have a fitted effect of over 15% in size. Put shortly: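 Wild-type HepG2 cells (2,000/well) were settled 5 h at 37 C, 5% CO2, then exposed to compounds in DMSO for 17 h. Caspase-3/7 activity was read by luminescence 30 min after adding Caspase-Glo 3/7 reagent at room temperature.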
Test [10] is described as follows: Caspase-3/7 induction in CHO-K1 cells by small molecules, qHTS cell viability counter screen (AID 1346979). Further: nearly all actives have a fitted effect of over 35% in size. In outline:
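CHO-K1 wt, 1,500 cells/well; 5hr pre-incubation 37C/5% CO2; compound pin transfer (DMSO); 16hr exposure; CellTiter-Fluor added, 1hr, fluorescence read.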

A short description of test [11]: Caspase-3/7 induction in CHO-K1 cells by small molecules, qHTS assay (AID 1346980). Further: nearly all actives have a fitted effect of over 15% in size. Put shortly:
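Wild-type cells were seeded at 1,500 per well and settled 5 hr at 37 C, 5% CO2, then exposed to DMSO-dissolved compounds for 17 hr. Caspase-Glo 3/7 reagent was added, and luminescence was read after 30min at room temperature.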

Test [12] can be described thus: Caspase-3/7 induction in HepG2 cells by small molecules, qHTS cell viability counter screen (AID 1346981). Further: series mostly up to about 92 µM; nearly all actives have a fitted effect of over 30% in size. Put shortly:
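Steps: seed 2,000 HepG2 cells per well; incubate 5 hr at 37 C; pin-add compounds in DMSO; incubate 16 hr; add CellTiter-Fluor; after 1 hr at 37 C and 5% CO2, read fluorescence.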

For test [13], the target named is Nuclear receptor subfamily 1 group I member 2 (Homo sapiens) (UniProt O75469). The test is described as follows: Human pregnane X receptor (PXR) small molecule agonists, qHTS assay (AID 1346982). Further: nearly all actives have a fitted effect of over 35% in size. Further: potency means the concentration at half of the fitted maximal effect. Put shortly:
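Agonist mode qHTS: PXR-Luc HepG2 cells plated 5 hr before DMSO-dissolved compounds were pinned in, cultured 24 hr at 37 C, 5% CO2; ONE-Glo luminescence readout.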

For test [14], the target named is Cytochrome P450 2D6 (Homo sapiens) (UniProt P10635). Briefly: Cytochrome P450 Family 2 Subfamily D Member 6 (CYP2D6) small molecule antagonists: luciferase reporter qHTS assay (AID 1671196). Further: nearly all actives have a fitted effect of over 50% in size. Further: potency means the concentration at half of the fitted maximal effect. In outline: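 P450-Glo format: CYP2D6 converts a proluciferin substrate to luciferin in an NADPH-driven reaction lasting 1 h at room temperature. Light output, proportional to CYP2D6 activity, reflects interference by test chemicals.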
Sequence of Cytochrome P450 2D6 (Homo sapiens) (P10635 whole entry, looked up): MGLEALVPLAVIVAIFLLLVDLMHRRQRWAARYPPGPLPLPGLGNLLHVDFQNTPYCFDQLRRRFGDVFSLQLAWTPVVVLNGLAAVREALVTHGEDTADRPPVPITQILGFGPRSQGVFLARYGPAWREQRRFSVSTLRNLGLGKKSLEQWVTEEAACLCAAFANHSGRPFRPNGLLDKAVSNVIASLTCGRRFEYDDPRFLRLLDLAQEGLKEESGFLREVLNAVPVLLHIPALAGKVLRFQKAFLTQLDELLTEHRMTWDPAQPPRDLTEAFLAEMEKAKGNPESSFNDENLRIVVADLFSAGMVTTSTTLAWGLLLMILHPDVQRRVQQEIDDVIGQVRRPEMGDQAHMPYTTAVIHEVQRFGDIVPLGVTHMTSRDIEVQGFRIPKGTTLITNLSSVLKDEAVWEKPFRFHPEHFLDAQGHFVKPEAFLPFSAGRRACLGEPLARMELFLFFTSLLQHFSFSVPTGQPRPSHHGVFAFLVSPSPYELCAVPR
For orientation: In a reporter assay the amount or activity of a reporter protein is the signal.

Test [15] deals with Cytochrome P450 2C19 (Homo sapiens) (UniProt P33261). The test is described as follows: Cytochrome P450 Family 2 Subfamily C Member 19 (CYP2C19) small molecule antagonists: luciferase reporter qHTS assay (AID 1671197). Further: nearly all actives have a fitted effect of over 65% in size. Further: potency means the concentration at half of the fitted maximal effect. Put shortly:
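Enzyme-substrate mix with proluciferin substrate (P450-Glo CYP2C19 system) preincubated with compounds 10 min at room temperature; NADPH regeneration solution added, 37C for 1 h; detection reagent stops reaction, luminescence read after 20 min. Ketoconazole positive control.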

The target of test [16] is Thyrotropin-releasing hormone receptor (Homo sapiens) (UniProt P34981). The test is described as follows: qHTS assay to identify small molecule antagonists of the thyrotropin-releasing hormone receptor (TRHR) signaling pathway (AID 1346877; active means well fitted inhibition curve with a large enough effect in the repeat runs, not every such curve was filed as active; further: series mostly up to about 51 µM). In outline:
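Cells (TRHR-HEK293) are plated and kept 18 h at 37 °C/5% CO2. A calcium-sensitive dye is added for 2 h, compound follows for 5 min at room temperature, and TRH is then given at 1 nM final.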

For test [17] the target is unchanged. Briefly: qHTS assay to identify small molecule agonists of the thyrotropin-releasing hormone receptor (TRHR) signaling pathway (AID 1346891; calls by dose curve;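 further: HEK293 cells expressing TRHR with calcium dye readout; series mostly up to about 58 µM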). Put shortly: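 HEK293/TRHR cells, 1500 per well, 18 h 37 °C; Ca dye 2 h 37 °C; pin-tool compound addition (agonist mode); kinetic fluorescence 3 min, 1 s reads; 15 concentrations, triplicate.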

Sequence of Progesterone receptor (Homo sapiens) (P06401 whole entry, looked up): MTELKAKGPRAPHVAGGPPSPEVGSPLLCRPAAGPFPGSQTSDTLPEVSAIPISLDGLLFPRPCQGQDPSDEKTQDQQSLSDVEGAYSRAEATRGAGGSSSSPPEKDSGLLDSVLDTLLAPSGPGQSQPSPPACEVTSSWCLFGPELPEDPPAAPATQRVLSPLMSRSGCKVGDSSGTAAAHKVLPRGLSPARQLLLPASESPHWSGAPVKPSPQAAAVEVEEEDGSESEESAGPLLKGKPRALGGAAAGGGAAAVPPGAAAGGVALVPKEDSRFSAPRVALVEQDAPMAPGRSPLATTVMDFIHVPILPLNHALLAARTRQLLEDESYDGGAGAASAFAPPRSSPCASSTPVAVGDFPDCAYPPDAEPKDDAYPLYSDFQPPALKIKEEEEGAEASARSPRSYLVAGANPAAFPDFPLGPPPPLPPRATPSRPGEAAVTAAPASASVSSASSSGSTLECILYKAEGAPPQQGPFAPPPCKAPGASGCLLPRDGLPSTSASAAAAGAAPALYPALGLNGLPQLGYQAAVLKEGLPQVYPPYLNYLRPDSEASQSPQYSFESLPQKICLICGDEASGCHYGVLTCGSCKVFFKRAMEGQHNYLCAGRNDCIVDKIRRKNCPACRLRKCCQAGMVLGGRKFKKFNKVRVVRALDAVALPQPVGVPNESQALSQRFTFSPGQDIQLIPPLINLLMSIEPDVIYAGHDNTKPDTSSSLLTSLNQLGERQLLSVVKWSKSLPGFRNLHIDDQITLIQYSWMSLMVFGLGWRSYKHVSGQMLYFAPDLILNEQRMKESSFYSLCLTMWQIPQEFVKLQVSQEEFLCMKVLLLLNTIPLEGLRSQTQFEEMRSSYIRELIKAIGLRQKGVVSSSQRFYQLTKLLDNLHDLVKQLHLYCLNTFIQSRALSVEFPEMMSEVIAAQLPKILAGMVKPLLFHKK
Sequence of Nuclear receptor subfamily 1 group I member 2 (Homo sapiens) (O75469 whole entry, looked up): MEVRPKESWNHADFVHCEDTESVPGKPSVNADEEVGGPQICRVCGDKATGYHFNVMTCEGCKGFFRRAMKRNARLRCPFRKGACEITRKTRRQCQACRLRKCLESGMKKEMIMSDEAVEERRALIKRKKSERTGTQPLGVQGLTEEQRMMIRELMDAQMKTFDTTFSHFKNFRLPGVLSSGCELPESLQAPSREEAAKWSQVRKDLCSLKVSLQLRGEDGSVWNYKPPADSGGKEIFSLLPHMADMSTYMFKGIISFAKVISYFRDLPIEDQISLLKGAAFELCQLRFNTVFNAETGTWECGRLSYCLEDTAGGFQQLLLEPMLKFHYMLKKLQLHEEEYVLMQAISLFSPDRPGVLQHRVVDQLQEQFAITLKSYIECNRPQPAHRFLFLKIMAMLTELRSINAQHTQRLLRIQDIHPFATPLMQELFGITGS
Sequence of Cytochrome P450 2C19 (Homo sapiens) (P33261 whole entry, looked up): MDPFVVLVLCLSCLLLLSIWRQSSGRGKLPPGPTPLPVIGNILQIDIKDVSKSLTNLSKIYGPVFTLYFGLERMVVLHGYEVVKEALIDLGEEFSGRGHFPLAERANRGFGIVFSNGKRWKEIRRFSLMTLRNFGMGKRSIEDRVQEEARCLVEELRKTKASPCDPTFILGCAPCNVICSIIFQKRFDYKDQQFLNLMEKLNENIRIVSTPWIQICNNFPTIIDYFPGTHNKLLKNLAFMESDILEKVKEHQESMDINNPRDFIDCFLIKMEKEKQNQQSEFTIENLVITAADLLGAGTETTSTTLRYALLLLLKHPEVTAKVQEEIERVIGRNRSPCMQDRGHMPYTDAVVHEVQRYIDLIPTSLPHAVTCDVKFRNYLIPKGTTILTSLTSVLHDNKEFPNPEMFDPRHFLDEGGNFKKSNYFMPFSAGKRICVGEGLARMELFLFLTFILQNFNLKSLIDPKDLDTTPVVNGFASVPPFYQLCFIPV
Sequence of Thyrotropin-releasing hormone receptor (Homo sapiens) (P34981 whole entry, looked up): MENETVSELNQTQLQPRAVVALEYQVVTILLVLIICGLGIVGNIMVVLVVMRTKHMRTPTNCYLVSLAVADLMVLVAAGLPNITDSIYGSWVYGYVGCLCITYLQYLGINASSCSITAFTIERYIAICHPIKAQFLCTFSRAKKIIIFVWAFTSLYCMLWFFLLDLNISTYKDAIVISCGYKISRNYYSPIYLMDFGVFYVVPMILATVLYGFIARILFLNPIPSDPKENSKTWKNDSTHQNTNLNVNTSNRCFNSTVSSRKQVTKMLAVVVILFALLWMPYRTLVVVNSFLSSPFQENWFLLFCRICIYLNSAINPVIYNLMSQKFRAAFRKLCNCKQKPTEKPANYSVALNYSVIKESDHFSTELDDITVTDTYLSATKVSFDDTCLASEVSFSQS

As to `CCCCCSCCCCC`, the Potency result in [1], in test [2], in test [3], in test [4], in test [5] and in test [8] was “inactive” each time. The Potency result in test [9], in [10], in test [12], in [13], in test [14] and in test [15] was “inactive” throughout. The outcome in test [6], in test [7] and in test [11] was inactive.

As for `CC/C=C\CC/C=C/C(OCC)OCC`, the Potency result in test [1], in test [2], in [3], in [4], in test [5] and in test [8] was “inactive” in each case. Moreover, the Potency entry in test [9], in test [10], in test [12] and in test [14] was “inactive” throughout. Further, the compound was called inactive in [6], in test [7] and in test [11]. Moreover, the Potency in test [13] was 24.3 µM (active); in [15], 56.4 µM (active).

With `CCOC(=O)C(=O)OCC`, the Potency result in test [1], in test [2], in [3], in [4], in test [5] and in test [8] was “inactive” in each case. In addition, the Potency entry in test [9], in [13] and in test [15] was “inactive” each time. The compound was called inactive in [6], in test [7] and in [11]. For the same compound, in test [14], the Potency was 31.7 µM (active).

Consider `OCCOc1ccc(OCCO)cc1`, for which the Potency result in [1], in [2], in test [3], in test [4], in test [5] and in [8] was “inactive” in each case. Besides, the Potency entry in [9], in [10], in [12], in test [13], in test [14] and in [15] was “inactive” each time. The outcome in [6], in [7] and in test [11] was inactive.

For `C1OCOCO1`, the Potency entry in test [1], in test [2], in test [3], in test [4], in [5] and in test [8] was “inactive” in each case. The Potency entry in test [9], in [10], in [12], in test [13], in [14] and in test [15] was “inactive” each time. Besides, the outcome in [6] and in [7] was inactive.

In the case of `CC(=O)Nc1ccc(S(N)(=O)=O)cc1`, the Potency result in test [1], in test [2], in test [3], in test [4], in [8] and in [9] was “inactive” in each case. The Potency result in test [10], in test [12], in test [13] and in test [14] was “inactive” each time. Also, the result in [6], in test [7], in test [16], in test [17] and in [11] was inactive.

For `Nc1ccccc1S(=O)(=O)O`, the Potency entry in test [1], in test [2], in test [3], in test [4], in test [5] and in test [8] was “inactive” each time. The Potency entry in [9], in test [10], in test [12], in test [13], in [14] and in test [15] was “inactive” throughout. Also, the outcome in test [6] and in test [7] was inactive.

As to `CCSC(=O)N(CC(C)C)CC(C)C`, the Potency result in [1], in test [2], in test [3], in test [4], in test [5] and in test [8] was “inactive” throughout. The Potency result in test [9], in test [10], in [12], in test [13], in test [14] and in test [15] was “inactive” each time. In addition, the result in [6], in test [7] and in [11] was inactive.
